Assay outcomes deposited in PubChem BioAssay by Fisher Drug Discovery Resource Center.
mcGAS lum: blocks mouse cGAS activity. Q8C6L5. 160,000 tested, 0.15% active. recombinant cGAS, Kinase-Glo ATP depletion luminescence. AID 1259399. inhibition, % at 12.5 µM;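 note: 0% = negative control wells and 100% = reference inhibitor with no enzyme activity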
hcGAS lum: blocks human cGAS activity. Q8N884. recombinant h-cGAS, ATP depletion, Kinase-Glo luminescence. inhibition, % at 12.5 µM. 290,000 tested, 0.081% active;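 note: 0% = vehicle reaction and 100% = reaction without DNA for no activity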
Target sequence (Q8N884 whole entry, looked up): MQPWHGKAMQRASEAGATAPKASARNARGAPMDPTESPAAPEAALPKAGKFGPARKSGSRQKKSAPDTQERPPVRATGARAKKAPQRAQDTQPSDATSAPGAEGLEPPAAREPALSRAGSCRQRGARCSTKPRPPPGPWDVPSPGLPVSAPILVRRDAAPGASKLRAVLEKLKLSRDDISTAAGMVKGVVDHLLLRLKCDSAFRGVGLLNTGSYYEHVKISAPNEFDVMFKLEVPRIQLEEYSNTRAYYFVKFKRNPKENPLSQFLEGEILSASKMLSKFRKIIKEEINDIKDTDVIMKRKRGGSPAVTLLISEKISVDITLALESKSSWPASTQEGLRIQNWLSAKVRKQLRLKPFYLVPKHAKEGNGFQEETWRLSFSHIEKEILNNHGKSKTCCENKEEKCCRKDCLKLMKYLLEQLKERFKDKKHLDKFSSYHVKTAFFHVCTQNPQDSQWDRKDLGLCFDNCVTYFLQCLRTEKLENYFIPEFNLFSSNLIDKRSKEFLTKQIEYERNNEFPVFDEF
NPYLR7 agonist: activates Aedes aegypti NPYLR7 receptor. 270,000 tested, 0.15% active. activation, % at 10 µM. HEK293T NPYLR7/Galpha15, GCaMP6s calcium fluorescence. AID 1259423; in the data active = activation above about 40%;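 note: 0% = vehicle and 100% = reference agonist at the receptor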
Starred values were filed as active, the others as inactive; ! = a repeat was not active. The list is not random: actives were taken first. Their share in the collection is about 0.28%. Cut-off read from the data, not from the text of the source, unless noted: active = inhibition above about 40%; inactive = the rest.

`CCN1/C(=C\C=C2/SC(=NCc3ccccc3)N(C)C2=O)Sc2ccccc21` gave mcGAS lum 1.3, hcGAS lum 0.0 and NPYLR7 agonist -5.0.
Screening O=S(=O)(c1ccccc1)c1ccccc1Nc1ccccc1 returned hcGAS lum 77.9* and NPYLR7 agonist -0.3.
For Cc1ccc(-c2cc(C(=O)NC3CCCc4nc(N(C)C)ncc43)n[nH]2)o1 (stereo unspecified) the results were hcGAS lum -0.6 and NPYLR7 agonist -0.3.
Screening CCOC(=O)C1=C(C)NC(=S)NC1c1cc(OC)c(OC)c(OC)c1 (stereo unspecified) returned hcGAS lum -5.7 and NPYLR7 agonist 3.2.
Screening S=C(NCc1ccco1)N1CCC2CCCCC2C1 (stereo unspecified) returned hcGAS lum -0.9 and NPYLR7 agonist 3.9.
For CCN1/C(=C\C(=C2\C(=O)N(C)C(=S)N2C)c2ccccc2)Sc2ccccc21 the results were hcGAS lum -2.5 and NPYLR7 agonist -1.7.
For CC1(C)[C@H]2CC[C@]1(CS(=O)(=O)N1CCN(Cc3ccc4c(c3)OCO4)CC1)C(=O)C2 the results were hcGAS lum -11.0 and NPYLR7 agonist -5.3.
Screening N=C1/C(=C\c2ccco2)C(=O)N=C2SC(Cc3cccs3)=NN12 returned hcGAS lum 52.0* and NPYLR7 agonist -1.8.
`COCCNC(=O)N1CCc2nc(N3CCN(C)CC3)sc2C1` gave mcGAS lum -2.1 and hcGAS lum 58.2*.
Screening O=C(NCc1cccc(C(F)(F)F)c1)c1csc(CSc2nnc(Cc3ccccc3)n2-c2ccccc2)n1 returned mcGAS lum -4.8, hcGAS lum -3.3 and NPYLR7 agonist -2.4.
For CCOc1cc(C=C2N=C(c3ccc(Cl)cc3)OC2=O)ccc1OCC(=O)N(C)C the results were mcGAS lum -7.7, hcGAS lum -7.7 and NPYLR7 agonist 18.4.
Screening CC(C)SC(NC(=O)OCc1ccccc1)C(=O)NCCNc1ccc([N+](=O)[O-])cn1 (stereo unspecified) returned mcGAS lum -4.2, hcGAS lum -3.9 and NPYLR7 agonist -7.8.
Screening CC(C)N1C(=O)SC(=Cc2ccc(N3CCCCC3)o2)C1=O returned mcGAS lum -5.7, hcGAS lum -6.2 and NPYLR7 agonist 10.5.
Cc1cccc(COC(CN2CCN(C(=O)c3oc4ccccc4c3C)CC2)c2ccc(Cl)cc2)c1 (stereo unspecified) was read as mcGAS lum -5.1, hcGAS lum -2.9 and NPYLR7 agonist 5.1.
Cn1nc(NC(=O)c2cccs2)c2c1NC(=O)CC2c1ccco1 (stereo unspecified) was read as mcGAS lum -6.1, hcGAS lum -1.0 and NPYLR7 agonist -14.6.
Screening CC1(Cc2cccc(C(F)(F)F)c2)C(=O)Nc2ccc(OC(F)(F)F)cc21 (stereo unspecified) returned mcGAS lum -2.6, hcGAS lum -1.7 and NPYLR7 agonist 1.8.
Cc1ccc(Nc2nc(Nc3cccc(F)c3)nc3nccnc23)c(C)c1 was read as hcGAS lum -5.9 and NPYLR7 agonist 51.5*.
Screening CSc1ccc(-c2cc(Nc3ccc4[nH]ccc4c3)ncn2)cc1 returned hcGAS lum -6.7 and NPYLR7 agonist 9.1.
`Cc1cc(=O)n2[nH]cc(-c3ccc(F)cc3)c2n1` gave hcGAS lum -6.7 and NPYLR7 agonist -14.3.
For Nc1ncn([C@@H]2O[C@H](CO)[C@@H](O)[C@H]2O)c(=O)n1 the results were mcGAS lum -3.7, hcGAS lum 4.1 and NPYLR7 agonist 46.4*!.
For CC(C)NC(=O)CCN(CC1CCCO1)C(=O)c1cc(-c2cccc(Cl)c2)on1 (stereo unspecified) the results were mcGAS lum -5.9 and hcGAS lum -6.3.
`O=c1c(-c2ccccc2)coc2cc(O)cc(O)c12` gave hcGAS lum 70.4* and NPYLR7 agonist -11.0.
COCCn1c(C)cn2c3c(=O)n(Cc4ccc(F)cc4)c(=O)n(C)c3nc12 was read as hcGAS lum 3.0 and NPYLR7 agonist 5.4.
For CCC(CC)NC(=O)CN1c2cccc3cccc(c23)S1(=O)=O the results were hcGAS lum -16.2 and NPYLR7 agonist 13.2.
CCc1c(C)nn(-c2ccc(C(=O)NCc3ccco3)cc2)c1C was read as mcGAS lum -3.4, hcGAS lum -5.2 and NPYLR7 agonist -8.9.
`CC(=NCCCn1ccnc1)c1c(-c2ccccc2)[nH]n(-c2nc3ccccc3s2)c1=O` gave mcGAS lum 4.2, hcGAS lum 5.8 and NPYLR7 agonist -3.6.
For Nc1c(NC(=O)N2CCN(C3CCCC3)CC2)c(-c2ccc(Cl)cc2)nn1-c1ccccc1 the results were hcGAS lum 164.0* and NPYLR7 agonist 5.2.
For CC(=O)NCCc1ccc(O)c(O)c1 the results were mcGAS lum -0.7, hcGAS lum -6.5 and NPYLR7 agonist 87.5*.
CS(=O)(=O)Oc1ccc(CN(Cc2ccccc2)C(=O)c2ccccc2F)cc1 was read as mcGAS lum -5.1, hcGAS lum -9.5 and NPYLR7 agonist -5.4.
Screening O=C1OC(c2ccc(Cl)cc2)=NC1=Cc1ccc(F)cc1 returned mcGAS lum -7.7, hcGAS lum -6.3 and NPYLR7 agonist -0.4.
Screening Cc1cc(O)c(CN2CCN(CCO)CC2)c2c1C(=O)/C(=C/c1cc3ccccc3o1)O2 returned mcGAS lum -5.7, hcGAS lum -3.7 and NPYLR7 agonist 79.8*.
For CCC(CO)[n+]1c(C)cc(C=C2Sc3ccccc3N2Cc2ccccc2)cc1C (stereo unspecified) the results were hcGAS lum 6.8 and NPYLR7 agonist 150.5*.
Screening Cc1ccc(F)cc1C(=O)N1CCC(n2cnc3ccccc32)CC1 returned mcGAS lum -6.2 and hcGAS lum -7.5.
Screening COc1ccc(-c2noc(CN3CCN(Cc4cccc(C)c4)CC3)n2)c(OC)c1OC returned mcGAS lum -1.5, hcGAS lum -1.0 and NPYLR7 agonist -0.3.
CCN(CC)C1=CC2=CC(=C(C#N)C#N)CCC2CC1 (stereo unspecified) was read as mcGAS lum -1.7, hcGAS lum -0.1 and NPYLR7 agonist 614.6*.
O=C(CCl)c1ccc(NC(=O)c2ccco2)cc1 was read as mcGAS lum 78.1*, hcGAS lum -5.6 and NPYLR7 agonist 10.5.
Cc1cccc(NC(=O)c2n[nH]c([N+](=O)[O-])c2Br)c1C was read as mcGAS lum -2.6, hcGAS lum -0.5 and NPYLR7 agonist -1.5.
For O=C(OC[C@H]1O[C@H](OC(=O)c2cc(O)c(O)c(OC(=O)c3cc(O)c(O)c(O)c3)c2)[C@H](OC(=O)c2cc(O)c(O)c(OC(=O)c3cc(O)c(O)c(O)c3)c2)[C@@H](OC(=O)c2cc(O)c(O)c(OC(=O)c3cc(O)c(O)c(O)c3)c2)[C@@H]1OC(=O)c1cc(O)c(O)c(OC(=O)c2cc(O)c(O)c(O)c2)c1)c1cc(O)c(O)c(OC(=O)c2cc(O)c(O)c(O)c2)c1 the results were hcGAS lum 51.3* and NPYLR7 agonist -13.4.
Screening CCCCNC(=O)CC(c1ccc(OC)cc1)c1c[nH]c2ccccc12 (stereo unspecified) returned mcGAS lum -4.4, hcGAS lum -6.0 and NPYLR7 agonist 7.3.
For COC(=O)c1c(C)cc(OC(=O)c2c(C)cc(O)c(C=O)c2O)c(C)c1O the results were mcGAS lum -3.8 and hcGAS lum -3.7.
Cc1ccc(N=C2NC(=O)/C(=C\c3cc(C)n(-c4cccc([N+](=O)[O-])c4)c3C)S2)cc1 was read as mcGAS lum -7.0, hcGAS lum 0.1 and NPYLR7 agonist -3.5.
`O=C1OC(c2ccccc2F)=NC1=Cc1ccco1` gave mcGAS lum -0.6, hcGAS lum 2.8 and NPYLR7 agonist 12.2.
`O=[N+]([O-])c1ccc2c(c1)S(=O)(=O)C=C2` gave mcGAS lum 86.1*, hcGAS lum 1.6 and NPYLR7 agonist 8.3.
CCCN1CCCN(C(=O)Nc2cc(C)nn2C(C)(C)C)CC1 was read as hcGAS lum -7.2 and NPYLR7 agonist 6.0.
